From PubChem BioAssay
Active and inactive are the calls of the source.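 How the source made its calls: active means GFP response below 50% of the DMSO control; inconclusive means fewer than 70 events counted for a yeast strain; inactive means the rest.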

Test: RPL19A-GFP modulators, yeast TOR pathway, confirmation, cell-based, S. cerevisiae, flow cytometry, cherry picks, mother/daughter gates (AID 2270)
Details: S. cerevisiae RPL19A-GFP strain, 3 h, at 10 µM, stronger effect = lower value, 100 = same GFP as DMSO wells

SMILES | GFP response vs DMSO
COC(=O)c1ccccc1Sc1ncnc2onc(C)c12 | 101% (inactive)
CC(C)(C)C(=O)C(Cl)C(=O)Nc1ccccc1 (stereo not given) | 79.7% (inactive)
O=[N+]([O-])c1ccc(S(=O)(=O)c2cccc(C(F)(F)F)c2)nc1 | 81.9% (inactive)
Cc1cccn2c(=O)c(/C=C(\C#N)C(=O)NC3CCS(=O)(=O)C3)c(N3CC(C)OC(C)C3)nc12 (stereo not given) | 97.8% (inactive)
CCc1nnc(NC(=O)c2ccc(S(=O)(=O)N(CCOC)CCOC)cc2)o1 | 95% (inactive)
Cc1ccc(N(C(=O)CCCC(=O)Nc2ccccn2)C(C(=O)NC2CCCC2)c2ccc(O)cc2)cc1C (stereo not given) | 98.4% (inactive)
COc1ccc(OC)c(C2C(C(=O)Nc3nc4ccccc4s3)=C(C)NC3=C2C(=O)CCC3)c1 (stereo not given) | 102% (inactive)
O=[N+]([O-])c1ccc(-c2cn3nc(-c4ccccc4)c(-c4ccccc4)nc3n2)cc1 | 102% (inactive)
COc1ccccc1OC(C)C(=O)Nc1ccccc1C(=O)NCC1CCCO1 (stereo not given) | 97% (inactive)
COc1ccc(NS(=O)(=O)c2cccc3ccccc23)cc1 | 99.4% (inactive)
O=C(c1ccc2ccccc2c1)N1CCN(c2ccc(O)cc2)CC1 | 101% (inactive)
O=C1c2ccsc2SCCN1Cc1cccc(Cl)c1 | 95.4% (inactive)
CCCOc1ccc(C(=O)NNC(=S)NC(=O)CC)cc1 | 126% (inactive)
Cc1cccc(N2C(=O)c3cccc4c(N(C)CCO)ccc(c34)C2=O)c1 | 98.8% (inactive)
Cc1ccc(-n2ncc(C#N)c2/N=C/N(C)C)cc1 | 103% (inactive)
C=CCOc1ccccc1C(=O)/C=C1/C(=O)Nc2ccccc21 | 101% (inactive)
O=c1cnnc(SCc2ccc([N+](=O)[O-])cc2)[nH]1 | 97.4% (inactive)
Cc1ccc(S(=O)(=O)N2CCCC2C(=O)Oc2ccccc2)cc1 (stereo not given) | 98.8% (inactive)
COCCNc1c(-c2ccc(O)cc2)nc2ccc(Cl)cn12 | 97.6% (inactive)
O=C(Nc1nc(-c2ccc(F)cc2)cs1)c1cnccn1 | 97.8% (inactive)

SMILES | GFP response vs DMSO
CS(=O)(=O)N1N=C(c2ccc3nccnc3c2)CC1c1ccccc1 (stereo not given) | 99.8% (inactive)
O=C(NCCCSc1ccccc1)c1cc(Cl)ccc1O | 100% (inactive)
COc1ccc(N2C(=O)CC(Sc3ncn[nH]3)C2=O)c(OC)c1 (stereo not given) | 107% (inactive)
CN1CCSc2ccc(C(=O)Nc3cccc(F)c3)cc21 | 95.2% (inactive)
CCN(CC)CCCN(C(=O)c1ccc(Br)cc1)c1nc(-c2ccc(OC)cc2)cs1 | 96.5% (inactive)
O=C(Nc1nccs1)C1CCCN1S(=O)(=O)c1ccc(F)cc1 (stereo not given) | 98.8% (inactive)
O=C(c1ccccc1)c1ccccc1N1C(=O)C=CC1=O | 90.5% (inactive)
COc1ccc(N2CCN(C(=O)C3CCCN(S(=O)(=O)c4ccc(C)cc4)C3)CC2)cc1 (stereo not given) | 95.2% (inactive)
Cc1cc(NCCCN2CCOCC2)n2nc(C)c(-c3ccc(F)cc3)c2n1 | 95.3% (inactive)
CCC(C)(C)n1nnnc1C(c1ccc(O)c(OC)c1)N1CCc2ccccc2C1 (stereo not given) | 100% (inactive)
COc1ccc(-c2csc(Nc3ncccc3C)n2)cc1 | 95.6% (inactive)
O=S(=O)(Nc1ccc(Br)cc1)c1cccc2nonc12 | 97.4% (inactive)
O=C(CSc1nnc(C2COc3ccccc3O2)o1)N1CCCC1 (stereo not given) | 97.8% (inactive)
CCc1noc(C)c1C(=O)Nc1nc2ccc(OC)cc2s1 | 91.8% (inactive)
CCc1ccc(C(=O)/C=C/c2ccc([N+](=O)[O-])o2)cc1 | 104% (inactive)
CSc1ccc(-c2cc(=O)c3ccccc3o2)cc1 | 92% (inactive)
COc1ccccc1C(=O)N1CCN(c2cccc(C(F)(F)F)c2)CC1 | 96.2% (inactive)
COc1cc(/C=C2\N=C(c3ccccc3)OC2=O)ccc1OCc1c(C)no[n+]1[O-] | 103% (inactive)
CC(C)C(=O)Nc1ccc(NC(=O)c2cc3ccccc3o2)cc1 | 99.6% (inactive)
CCOC(=O)Cc1csc(NC(=O)CSc2nnc(-c3ccc(C)cc3)o2)n1 | 101% (inactive)

Same assay, conditions: S. cerevisiae RPL19A-GFP strain, 3 h, measured here: daughter cell gate, at 10 µM, stronger effect = lower value, 100 = same GFP as DMSO wells

SMILES | GFP response vs DMSO [%]
COC(=O)c1ccccc1Sc1ncnc2onc(C)c12 | 100
CC(C)(C)C(=O)C(Cl)C(=O)Nc1ccccc1 (stereo not given) | 89.6
O=[N+]([O-])c1ccc(S(=O)(=O)c2cccc(C(F)(F)F)c2)nc1 | 92.5
Cc1cccn2c(=O)c(/C=C(\C#N)C(=O)NC3CCS(=O)(=O)C3)c(N3CC(C)OC(C)C3)nc12 (stereo not given) | 99.4
CCc1nnc(NC(=O)c2ccc(S(=O)(=O)N(CCOC)CCOC)cc2)o1 | 94.4
Cc1ccc(N(C(=O)CCCC(=O)Nc2ccccn2)C(C(=O)NC2CCCC2)c2ccc(O)cc2)cc1C (stereo not given) | 99
COc1ccc(OC)c(C2C(C(=O)Nc3nc4ccccc4s3)=C(C)NC3=C2C(=O)CCC3)c1 (stereo not given) | 78.4
O=[N+]([O-])c1ccc(-c2cn3nc(-c4ccccc4)c(-c4ccccc4)nc3n2)cc1 | 101
COc1ccccc1OC(C)C(=O)Nc1ccccc1C(=O)NCC1CCCO1 (stereo not given) | 95.2
COc1ccc(NS(=O)(=O)c2cccc3ccccc23)cc1 | 99.6
O=C(c1ccc2ccccc2c1)N1CCN(c2ccc(O)cc2)CC1 | 100
O=C1c2ccsc2SCCN1Cc1cccc(Cl)c1 | 92.6
CCCOc1ccc(C(=O)NNC(=S)NC(=O)CC)cc1 | 103
Cc1cccc(N2C(=O)c3cccc4c(N(C)CCO)ccc(c34)C2=O)c1 | 96.9
Cc1ccc(-n2ncc(C#N)c2/N=C/N(C)C)cc1 | 101
C=CCOc1ccccc1C(=O)/C=C1/C(=O)Nc2ccccc21 | 102
O=c1cnnc(SCc2ccc([N+](=O)[O-])cc2)[nH]1 | 99.1
Cc1ccc(S(=O)(=O)N2CCCC2C(=O)Oc2ccccc2)cc1 (stereo not given) | 99.1
COCCNc1c(-c2ccc(O)cc2)nc2ccc(Cl)cn12 | 97.4
O=C(Nc1nc(-c2ccc(F)cc2)cs1)c1cnccn1 | 98.3

SMILES | GFP response vs DMSO [%]
CS(=O)(=O)N1N=C(c2ccc3nccnc3c2)CC1c1ccccc1 (stereo not given) | 102
O=C(NCCCSc1ccccc1)c1cc(Cl)ccc1O | 98
COc1ccc(N2C(=O)CC(Sc3ncn[nH]3)C2=O)c(OC)c1 (stereo not given) | 112
CN1CCSc2ccc(C(=O)Nc3cccc(F)c3)cc21 | 91.8
CCN(CC)CCCN(C(=O)c1ccc(Br)cc1)c1nc(-c2ccc(OC)cc2)cs1 | 97.3
O=C(Nc1nccs1)C1CCCN1S(=O)(=O)c1ccc(F)cc1 (stereo not given) | 99.8
O=C(c1ccccc1)c1ccccc1N1C(=O)C=CC1=O | 61.6
COc1ccc(N2CCN(C(=O)C3CCCN(S(=O)(=O)c4ccc(C)cc4)C3)CC2)cc1 (stereo not given) | 97.4
Cc1cc(NCCCN2CCOCC2)n2nc(C)c(-c3ccc(F)cc3)c2n1 | 95.9
CCC(C)(C)n1nnnc1C(c1ccc(O)c(OC)c1)N1CCc2ccccc2C1 (stereo not given) | 99.6
COc1ccc(-c2csc(Nc3ncccc3C)n2)cc1 | 92.1
O=S(=O)(Nc1ccc(Br)cc1)c1cccc2nonc12 | 97.5
O=C(CSc1nnc(C2COc3ccccc3O2)o1)N1CCCC1 (stereo not given) | 98.6
CCc1noc(C)c1C(=O)Nc1nc2ccc(OC)cc2s1 | 92.7
CCc1ccc(C(=O)/C=C/c2ccc([N+](=O)[O-])o2)cc1 | 108
CSc1ccc(-c2cc(=O)c3ccccc3o2)cc1 | 89.3
COc1ccccc1C(=O)N1CCN(c2cccc(C(F)(F)F)c2)CC1 | 97.3
COc1cc(/C=C2\N=C(c3ccccc3)OC2=O)ccc1OCc1c(C)no[n+]1[O-] | 101
CC(C)C(=O)Nc1ccc(NC(=O)c2cc3ccccc3o2)cc1 | 100
CCOC(=O)Cc1csc(NC(=O)CSc2nnc(-c3ccc(C)cc3)o2)n1 | 98.8
